The list is not random: actives were taken first. Their share in the collection is about 5%.
SENP6 block: inhibitors of human SENP6 protease | hit rate 1.8% among 330,000 | inhibition, % at 10 µM | Q9GZR1 | Recombinant SENP6 catalytic domain, aminoluciferin luminescence;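 active means inhibition above about 50% at the single tested dose, limit read from the data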
SENP8 block-1: SENP8 protease inhibition; hit rate 1.2% among 330,000; purified SENP8, Z-RLRGG-aminoluciferin cleavage, luminescence; inhibition, % at 10 µM; in the data active means inhibition above about 50%
Target sequence (Q96LD8 whole entry, looked up): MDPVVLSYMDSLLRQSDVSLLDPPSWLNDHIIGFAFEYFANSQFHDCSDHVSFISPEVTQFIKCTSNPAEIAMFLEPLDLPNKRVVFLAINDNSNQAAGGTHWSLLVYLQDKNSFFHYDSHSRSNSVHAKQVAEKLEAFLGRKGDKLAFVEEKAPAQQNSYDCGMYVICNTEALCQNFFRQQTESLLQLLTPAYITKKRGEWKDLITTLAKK
SENP7 block: inhibitors of human SENP7 protease; inhibition, % at 5 µM; recombinant SENP7, Z-RLRGG-aminoluciferin luminescence, 40 min; hit rate 1.5% among 330,000; AID 434973; Q9BQF6;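 active means inhibition above about 50% at the single test dose, limit read from the data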
AHR act: activates the human aryl hydrocarbon receptor; P35869; AHR-responsive luciferase reporter cells, luminescence; activation, % at 5 µM; hit rate 2.5% among 320,000; in the data active means activation above about 47%
EBI2 block: EBI2 (human) antagonism; EBI2 beta-arrestin recruitment, luminescence, 7a,25-OHC stimulated; inhibition, % at 5 µM; hit rate 0.81% among 360,000; AID 651636; in the data active means inhibition above about 38%;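 further: enzyme fragment complementation signal reports receptor beta-arrestin coupling in cells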
Target sequence (P32249 whole entry, looked up, the tested form may be a part): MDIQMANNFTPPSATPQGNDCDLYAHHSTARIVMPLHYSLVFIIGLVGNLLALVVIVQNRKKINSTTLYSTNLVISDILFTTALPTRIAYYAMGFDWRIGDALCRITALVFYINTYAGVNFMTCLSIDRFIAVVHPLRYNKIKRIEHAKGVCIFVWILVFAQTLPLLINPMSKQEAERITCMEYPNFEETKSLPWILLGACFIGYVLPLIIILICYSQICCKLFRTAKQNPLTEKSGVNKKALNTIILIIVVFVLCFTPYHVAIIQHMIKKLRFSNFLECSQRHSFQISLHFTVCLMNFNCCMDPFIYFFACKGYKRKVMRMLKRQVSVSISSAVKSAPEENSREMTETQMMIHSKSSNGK
SENP8 block-2: SENP8 (human) protease inhibition; recombinant SENP8, Nedd8 substrate fluorescence; inhibition, % at 20 µM; hit rate 0.64% among 360,000; AID 602440; in the data active means inhibition mostly above about 40%, no sharp cut-off; inactive means mostly below about 27%
EBI2 conf: confirmation of human EBI2 receptor antagonists; inhibition, % at 5 µM; shares compounds with EBI2 block; hit rate 29% among 2,400; EBI2 beta-arrestin luminescence, 7a,25-OHC antagonism;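 active means inhibition of at least 50%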
EBI2 ag: EBI2 agonism counter-screen. shares compounds with EBI2 block. EBI2-expressing cells, agonist mode, luminescence, 60 min; 0% vehicle, 100% 7α,25-dihydroxycholesterol control. activation, % at 5 µM. 2,400 tested, under 10 active;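 active means activation of at least 50%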
bGal cs: beta-galactosidase inhibition counter-screen; shares compounds with EBI2 block; purified beta-galactosidase, luminescent Galacton Star, 15 min; inhibition, % at 5 µM; hit rate 1% among 2,400;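 active means replicate-average signal at least 3 plate SD below neutral wells, shown as high inhibition, flagging enzyme-inhibiting false positives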;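 further: higher means stronger loss of beta-gal luminescence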
Of the large screens only hits and unclear results are named; the others gave an inactive call (follow-up assays come after a bar, where shown).

COC(=O)[C@H](Cc1ccccc1)NS(=O)(=O)c1ccc(F)cc1Br	none (no result: SENP6 block, SENP8 block-1, SENP7 block, AHR act)
O=C(c1ccco1)N1CCN(C(=O)c2cc3c(=O)oc4ccccc4c3s2)CC1	EBI2 block 80 (no result: SENP6 block, SENP8 block-1, SENP7 block) | EBI2 conf 61 | EBI2 ag inactive | bGal cs inactive
COc1cc(C(=O)OCCCN=C2NS(=O)(=O)c3ccccc32)cc(OC)c1OC	none
Cc1ccc(C2=NS(=O)(=O)N(C)C(C(=O)NC(C)c3ccccc3)=C2)cc1 (stereo unspecified)	EBI2 block 39.5 | EBI2 conf inactive | EBI2 ag inactive | bGal cs inactive
CCC1NC(=O)c2cc3ccccc3cc2-n2c1nc1ccc(F)cc1c2=O (stereo unspecified)	none (no result: SENP6 block, SENP8 block-1, SENP7 block, AHR act)
COc1ccc(-c2cc(=O)oc3cc4occ(C)c4cc23)cc1	EBI2 block 49 | EBI2 conf inactive | EBI2 ag inactive | bGal cs inactive
O=C(NCc1ccco1)c1cc([N+](=O)[O-])ccc1N1CCCCC1	EBI2 block 53 | EBI2 conf inactive | EBI2 ag inactive | bGal cs inactive
Cc1ccccc1OCCC(=O)Nc1ccc(Cl)cc1F	none
Cc1coc2cc3oc(=O)cc(C)c3cc12	none
COc1cc2nc(CN3CCN(S(=O)(=O)c4ccc(Br)cc4)CC3)[nH]c(=O)c2cc1OC	EBI2 block 55 | EBI2 conf inactive | EBI2 ag inactive | bGal cs inactive
COc1ccc(S(=O)(=O)c2ccc(OC)cc2)cc1	none
CC(C)c1ccc(NC(=O)[C@H]2CSCN2C(=O)[C@@H]2CCC(=O)N2)cc1	none
O=C(NC(=S)NCc1ccccc1)c1ccccc1F	none
CC(=O)Nc1ccc(/C(C)=N\NC(=O)c2ccc(-c3ccccc3)cc2)cc1	none (no result: EBI2 block, SENP8 block-2)
O=C(COc1ccc2ccccc2c1)N1CCN(C(=O)c2ccc([N+](=O)[O-])cc2)CC1	EBI2 block 94.4 | EBI2 conf 76.3 | EBI2 ag inactive | bGal cs inactive
CC1CCN(C(=O)COC(=O)c2ccc3c(c2)C(=O)N(Cc2ccco2)C3=O)CC1	none (no result: AHR act)
CSc1ccc(C2=CC(=O)C[C@H](c3ccc(F)cc3)C2)cc1	EBI2 block 66.0 | EBI2 conf 50.3 | EBI2 ag inactive | bGal cs inactive
Cc1cccc(C)c1NC(=O)C(=O)NCCOc1ccc(Cl)cc1	EBI2 block 51 | EBI2 conf inactive | EBI2 ag inactive | bGal cs inactive
COc1cccc(C(=O)NC(=S)Nc2cccnc2)c1	none
O=C(N/N=C/c1ccccn1)c1cc(-c2ccc(Br)cc2)nc2ccccc12	EBI2 block 76 | EBI2 conf 78 | EBI2 ag inactive | bGal cs inactive
Cc1cc(Cl)cc(Cl)c1OCCOc1cccc2cccnc12	EBI2 block 56 | EBI2 conf inactive | EBI2 ag inactive | bGal cs inactive
C/C(=N\NC(=O)c1ccc(F)cc1)c1ccccn1	EBI2 block 64 | EBI2 conf 84 | EBI2 ag inactive | bGal cs inactive
Cc1ccc(S(=O)(=O)N2CCN(c3ccc(C(=O)N4CCOCC4)cc3[N+](=O)[O-])CC2)cc1	none
CC(C)CNC(=O)C1C(=O)Nc2ccccc2C(=O)N1C1CCCCC1 (stereo unspecified)	none (no result: SENP6 block, SENP8 block-1, SENP7 block, AHR act)
CCOC(=O)c1cnn(-c2nc(-c3cccc(F)c3)cs2)c1C(F)(F)F	EBI2 block 48 | EBI2 conf inactive | EBI2 ag inactive | bGal cs inactive
COc1cc(/C=C2/C(=O)N(c3ccc(Br)cc3)N=C2C)cc([N+](=O)[O-])c1O	none (no result: EBI2 block, SENP8 block-2)
c1ccc(C2Nc3ccccc3-c3nc4ccccc4n32)cc1 (stereo unspecified)	none
C/C(=N/N=C(\C)c1ccccc1O)c1ccccc1O	none
O=C(COc1ccc(Cl)cc1)N1CCN(C(=O)c2cccc(F)c2)CC1	EBI2 block 86 | EBI2 conf 68 | EBI2 ag inactive | bGal cs inactive
C=CCn1c(SCC(=O)NNC(=O)Nc2cccc(Cl)c2)nnc1-c1ccccc1	EBI2 block 61 | EBI2 conf inactive | EBI2 ag inactive | bGal cs inactive
CC1CCC(NC(=O)COC(=O)c2cccnc2Cl)CC1 (stereo unspecified)	none
Cc1ccc(C2CC(c3ccccc3)=NN2C(=O)CSc2nnc(-c3ccncc3)n2C)o1 (stereo unspecified)	none
CC1(C)c2[nH]c3ccccc3c2C[C@@H]2C(=O)N(c3cc(F)ccc3F)C(=O)N21	none
O=C(O)c1cc(N2CCCC2)ccn1	none (no result: SENP6 block, SENP8 block-1, SENP7 block, AHR act)
COc1ccc([C@H]2CC(=O)C=C(c3ccc(C)c(F)c3)C2)cc1	EBI2 block 53 | EBI2 conf inactive | EBI2 ag inactive | bGal cs inactive
Cc1ccc(OCC(=O)NCCCNC(=O)c2ccncc2)cc1C	none
NC(=N\N=Cc1ccccc1)/C(N)=N/N=Cc1ccccc1	EBI2 block 48.5 (no result: SENP6 block, SENP8 block-1, SENP7 block, AHR act) | EBI2 conf inactive | EBI2 ag inactive | bGal cs inactive
CCc1cccc(NC(=O)[C@@H]2CCCN2C2=NS(=O)(=O)c3ccccc32)c1	none
O=C(COc1ccc(Cl)cc1)N1CCN(C(=O)c2cccs2)CC1	EBI2 block 80 | EBI2 conf inactive | EBI2 ag inactive | bGal cs inactive
Oc1ccc(/C=N/Nc2ncnc3nc[nH]c23)cc1	none
Cc1ccc2cc3cc(C(=O)N4CCN(C(=O)c5ccco5)CC4)sc3nc2c1	EBI2 block 63 | EBI2 conf inactive | EBI2 ag inactive | bGal cs inactive
Cc1ccc(N2CC(C(=O)Nc3cc(C)ccc3F)CC2=O)cc1 (stereo unspecified)	EBI2 block 53 | EBI2 conf inactive | EBI2 ag inactive | bGal cs inactive
S=C(NCC1CCCO1)N1CCN(c2nc(-c3ccccc3)cs2)CC1 (stereo unspecified)	EBI2 block 40 | EBI2 conf inactive | EBI2 ag inactive | bGal cs inactive
O=C(c1cc2ccccc2o1)N1CCN(c2ccccn2)CC1	EBI2 block 51 | EBI2 conf inactive | EBI2 ag inactive | bGal cs inactive

Screening data as filed in PubChem.
